Measurements: paper PMC4336329 (PLoS ONE, 2015)
Out of some 310,000 compounds screened, about 14,000 (4.5%) showed an effect of 50% or more. The effect is printed as a negative number. This excerpt belongs to a sample that is enriched for strong results.

These compounds were tested against human ether-à-go-go-related gene (hERG) potassium channel (human, UniProt Q12809) (assay: primary screen, population patch clamp on CHO cells stably expressing hERG; higher = less effect of the substance).
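Note: peak tail current of the secondary pulse compared with the same well before compound.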

Chain of human ether-à-go-go-related gene (hERG) potassium channel (Q12809 whole entry, looked up): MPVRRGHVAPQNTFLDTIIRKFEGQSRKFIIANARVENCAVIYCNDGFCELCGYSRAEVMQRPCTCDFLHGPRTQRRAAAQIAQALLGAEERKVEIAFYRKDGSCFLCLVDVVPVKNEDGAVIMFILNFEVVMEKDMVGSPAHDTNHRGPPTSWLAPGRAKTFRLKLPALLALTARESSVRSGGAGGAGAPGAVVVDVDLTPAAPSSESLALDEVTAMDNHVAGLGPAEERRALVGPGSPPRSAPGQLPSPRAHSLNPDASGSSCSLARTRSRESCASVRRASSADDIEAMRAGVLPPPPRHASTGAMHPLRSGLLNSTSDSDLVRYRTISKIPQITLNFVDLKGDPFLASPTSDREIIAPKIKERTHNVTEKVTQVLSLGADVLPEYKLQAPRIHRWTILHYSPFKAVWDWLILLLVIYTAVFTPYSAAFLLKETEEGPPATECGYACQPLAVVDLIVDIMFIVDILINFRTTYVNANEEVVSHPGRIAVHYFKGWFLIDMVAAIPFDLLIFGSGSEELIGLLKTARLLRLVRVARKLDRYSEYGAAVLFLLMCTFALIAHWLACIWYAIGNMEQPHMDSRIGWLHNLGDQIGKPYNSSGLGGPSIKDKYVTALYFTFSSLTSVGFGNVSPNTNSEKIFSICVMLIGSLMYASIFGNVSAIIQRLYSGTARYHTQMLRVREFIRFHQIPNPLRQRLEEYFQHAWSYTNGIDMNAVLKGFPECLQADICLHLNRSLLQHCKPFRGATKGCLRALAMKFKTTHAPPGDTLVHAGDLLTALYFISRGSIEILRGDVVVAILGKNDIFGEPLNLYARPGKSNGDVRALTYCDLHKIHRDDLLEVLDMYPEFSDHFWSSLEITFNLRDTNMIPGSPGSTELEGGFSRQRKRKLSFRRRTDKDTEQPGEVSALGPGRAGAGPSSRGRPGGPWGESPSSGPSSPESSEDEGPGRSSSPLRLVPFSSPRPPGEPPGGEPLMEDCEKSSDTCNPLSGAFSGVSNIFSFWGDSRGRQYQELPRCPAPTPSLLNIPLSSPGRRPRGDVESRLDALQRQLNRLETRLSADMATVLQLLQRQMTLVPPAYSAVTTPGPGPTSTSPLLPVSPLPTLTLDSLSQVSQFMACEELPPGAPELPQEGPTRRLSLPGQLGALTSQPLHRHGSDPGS

| SMILES | hERG current change (%, negative = inhibition) at 10uM [%] |
| --- | --- |
| Cc1cc(C(=O)CCl)c(C)n1-c1cccc(S(=O)(=O)N2CCOCC2)c1 | -77.4 |
| CNC(=O)c1c2c(nc3ccc(Br)cc13)CCCC2 | 1.9 |
| COc1ccc(CNC(=O)c2cc(S(=O)(=O)N3CCCC3)cn2C)cc1 | 13.2 |
| Cc1ccc(C(NC(=O)N2CCCC2)C(Cl)(Cl)Cl)cc1F (stereo not shown) | 19.1 |
| O=C(CCc1ccccc1)NCCCNC(=O)CCc1ccccc1 | 7.49 |
| O=C1N=C(N2CCN(c3ccccc3)CC2)S/C1=C/c1ccco1 | -53.8 |
| Cc1cccc(CNc2ccc(C(CC(N)=O)NC(=O)Cc3cccc4ccccc34)cc2[N+](=O)[O-])c1 (stereo not shown) | 7.02 |
| O=C(NC(=O)c1cccc(Cl)c1)OC[C@@H]1CCCN2CCCCC12 (stereo partly shown) | -60.9 |
| COc1ccccc1COCC(O)CNCC1(N2CCCCC2)CCCCC1.O=C(O)C(=O)O (stereo not shown) | -30.9 |
| COc1cc2c(cc1OC)C(COc1ccc([N+](=O)[O-])cc1)NCC2 (stereo not shown) | -76.6 |
| C#Cc1ccc([C@@H]2C=C(C(=O)N3CCOCC3)O[C@H](OCCCCO)C2)cc1 | 17.3 |
| O=C(NC(=S)NCC1CCCO1)c1ccccc1Br (stereo not shown) | 4.66 |
| CCOc1ccc(C(=O)NCC(=O)N2CCN(c3ccc(C(F)(F)F)cn3)CC2)cc1 | -7.32 |
| COc1ccc(CN2CC=C(c3ccc(F)cc3)CC2)cc1Br | -11.7 |
| COc1ccc(C(CC(=O)N2CCC3(CC2)OCCO3)NS(=O)(=O)c2ccc(OC)cc2)cc1 (stereo not shown) | 7.14 |
| O=C(C1CCN(S(=O)(=O)c2ccc(F)cc2)CC1)N1CCOCC1 | 15.3 |
| OCCC1CN(Cc2nc3ccccc3s2)CCN1CCc1ccccc1 (stereo not shown) | -77.7 |
| CN(c1ccccc1)S(=O)(=O)c1cc(C(=O)NCCCn2ccnc2)ccc1Cl | -60.3 |
| O=C(C1=C(O)C(=O)N(CCCn2ccnc2)C1c1ccc(F)cc1)c1ccco1 (stereo not shown) | 15.8 |
| CCN(CC(=O)NCc1ccc(Cl)cc1)C(=O)CCOc1ccc(C)cc1 | -82.6 |
| COc1ccccc1N1CCN(C(=O)c2cn(-c3ccccc3)nc2-c2cccnc2)CC1 | -50.2 |
| COc1cc(CCC(=O)Nc2cc(Cl)ccc2N2CCN(C)CC2)cc(OC)c1OC | -10.2 |
| COc1cc(NS(=O)(=O)c2ccc(NC(=O)c3ccc(C)o3)cc2)nc(OC)n1 | -9.23 |
| CCc1ccc(C2CC(c3ccc(Cl)cc3)n3nc(N)nc3N2)cc1 (stereo not shown) | -10.3 |
| CC(C)CN(CC(C)C)C(=O)CN1c2cccc3cccc(c23)S1(=O)=O | 18.1 |
| O=C(COC(=O)c1ccc(O)cc1)NC1CCCCCC1 | 7.22 |
| Cc1ccc(-c2nnn(CC(=O)N(Cc3cccs3)C(C(=O)NC(C)(C)C)c3ccco3)n2)o1 (stereo not shown) | 14.4 |
| COc1ccc(S(=O)(=O)N2CCC(N3CCN(c4ccccc4OC)CC3)CC2)cc1 | -66.5 |

| SMILES | hERG current change (%, negative = inhibition) at 10uM [%] |
| --- | --- |
| COc1cccc(-c2nnc(SCC3CNC(=O)O3)n2-c2ccc(Cl)cc2)c1 (stereo not shown) | 8.33 |
| Clc1cccc(N/N=C/c2ccncc2)c1 | -10.2 |
| COc1cccc(NC(=S)N(Cc2ccc(C)cc2)Cc2ccccn2)c1 | -30.2 |
| CN(C)c1ccc(NC(=O)CSc2nnc(-c3cccs3)n2Cc2ccco2)cc1 | -39.4 |
| O=C(CSCc1ccccc1)N1CCN(Cc2ccc3c(c2)OCO3)CC1 | -22 |
| CCOC(=O)c1c(CN(C)C)n(-c2ccccc2)c2cc(Br)c(O)cc12.Cl | -75.8 |
| COc1ccc(-c2nc3ccccc3n2Cc2ccc(C)cc2)cc1 | -6.29 |
| CCOc1ccc(CNC(=O)CCCn2ccc3cc(S(=O)(=O)N4CCCC4)ccc32)cc1 | -32.7 |
| Cc1cc(C)n2c(Br)c(CN3CC4CC(C3)c3cccc(=O)n3C4)nc2n1 (stereo not shown) | 0.651 |
| CCOC(=O)c1ccc([N+](=O)[O-])cc1NC(C)=O | 3.85 |
| COc1ccc(CNC(=O)CN(Cc2ccccc2F)C(=O)c2csnn2)cc1 | -32.7 |
| Cc1ccc(OCCNC(=O)Cc2ccc(S(=O)(=O)N3CCOCC3)s2)cc1 | -24 |
| Cc1ccsc1C(=O)C1CCCN(Cc2cc(F)ccc2-n2cccn2)C1 (stereo not shown) | -82.9 |
| Cc1noc(C)c1S(=O)(=O)N1CCCC(C(=O)Nc2nccs2)C1 (stereo not shown) | -13.6 |
| O=[N+]([O-])c1ccccc1CN1CC=C(c2ccc(F)cc2)CC1 | -12.8 |
| CCOc1ccc(CN2CCN(Cc3ccc4cc(F)ccc4n3)CC2CCO)cc1 (stereo not shown) | -75.7 |
| Cc1ccc2[nH]c3c(c2c1)CN(C(=O)CN(C)CC1OCCO1)CC3 | 12.7 |
| O=C(c1ccc2c3c(cccc13)CC2)C1CCCN(Cc2ncc[nH]2)C1 (stereo not shown) | -55.7 |
| Cc1cc(C(=O)CN2C(=O)CN(C)C2=O)c(C)n1-c1cccc(S(=O)(=O)N2CCOCC2)c1 | -49.8 |
| C[C@H](C(=O)NCc1ccccc1)C(=O)c1ccccc1 | 18 |
| CCN(Cc1ccccc1)Cc1c(F)cccc1F | -0.224 |
| O=C1CC(N2CCN(c3ccc(O)cc3)CC2)C(=O)N1Cc1cccs1 (stereo not shown) | -7.15 |
| CC1(C)Cc2nc3oc4c(NCc5ccccc5)ncnc4c3cc2CO1 | -10.7 |
| Cc1ccc(NC(=O)c2nc[nH]c2C(=O)NCCCCCNC(=O)OC(C)(C)C)cc1 | -15.2 |
| Cc1ccccc1OCC(=O)Nc1cccc(S(=O)(=O)NC2=NCCCCC2)c1 | -7.89 |
| COC(=O)Cn1c2nc3ccccc3nc2c2cccc(C)c21 | 9.86 |
| COc1ccc(OC)c(C(c2nnnn2C2CCCC2)N2CCc3ccccc3C2)c1 (stereo not shown) | -11.1 |
